Assay outcomes: PubChem BioAssay, several laboratories
NLRP3 yeast inh – blocks the NALP3 inflammasome reconstituted in yeast; inhibition, % at 10 µM; 0.39% of 330,000 active; Yeast reconstituted NLRP3/ASC/caspase-1, beta-gal luminescence, 24 h;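 active = inhibition of 50% or more; inactive = inhibition below 50%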;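 note: plate controls were induced DMSO wells for no effect and uninduced yeast grown without galactose for full effect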
tim23-1 inh – growth inhibitors of tim23-1 mutant yeast; S. cerevisiae tim23-1 growth, BacTiter-Glo luminescence, 24 h; inhibition, % at 20 µM; 1.3% of 330,000 active; AID 463212;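 active = growth inhibition of the mutant yeast at or above 50%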;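 note: temperature-sensitive mutant grown at 25 °C; plate controls were DMSO-treated mutant yeast for no effect and medium wells lacking yeast for full effect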
NALP1 yeast inh – NALP1 inhibition; S. cerevisiae NALP1/ASC/caspase-1 growth, X-gal OD620, 72 h; inhibition, % at 10 µM; 0.61% of 280,000 active; AID 2071; in the data active = inhibition mostly above about 24%, no sharp cut-off; inactive = mostly below about 32%
tim10-1 inh – tim10-1 yeast growth inhibition. inhibition, % at 20 µM. 2.2% of 330,000 active. S. cerevisiae tim10-1 ts strain growth, BacTiter-Glo, 24 h;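 active = inhibition of at least 40%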;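 note: mutant grown at 25 °C; 0% = DMSO wells with yeast and 100% = wells holding no yeast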
V-ATPase pHluor – alters yeast V-ATPase proton transport. S. cerevisiae, pHLuorin cytosolic pH fluorescence. response, % at 10 µM. 0.37% of 350,000 active; in the data active = response mostly above about 7.3%, no sharp cut-off; inactive = mostly below about 5.4%; note: actives read high
TIM10 inh – inhibits growth of TIM10 yeast strain; inhibition, % at 10 µM; S. cerevisiae TIM10 strain growth, BacTiter-Glo luminescence, 24 h; 1.4% of 330,000 active;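 active = inhibition of 40% or more at the single tested concentration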;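 note: wild-type TIM10 isogenic control strain grown at permissive 25 °C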
tim10-1 confirm – confirmation of tim10-1 mutant yeast growth inhibitors; shares compounds with tim10-1 inh; S. cerevisiae tim10-1 ts strain growth, BacTiter-Glo, 24 h; inhibition, % at 20 µM; 56% of 7,400 active; AID 463213;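 active = inhibition of yeast growth at or above a set limit in either of two repeat tests at 20 µM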;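 note: tim10-1 mutant grown at permissive 25 °C to find synthetic lethal compounds; 0% = DMSO yeast wells and 100% = medium wells without yeast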
The depositor's hits bear a star; . = no result shown. Most compounds without a hit are left out; they make up all but 4.2% or so of the library.

SMILES	NLRP3 yeast inh	tim23-1 inh	NALP1 yeast inh	tim10-1 inh	V-ATPase pHluor	TIM10 inh	tim10-1 confirm
O=C(COC(=O)C1CC2C=CC1C2)Nc1cccc(S(=O)(=O)N2CCCCCC2)c1 (centres undefined)	5	37	20	49*	11	38	30
COc1ccc(S(=O)(=O)N2CCN(C(=O)c3cnc(C)cn3)CC2)cc1	7	-7	6	-11	0	-13	.
COc1ccc(OC)c(NC(=O)c2cccc(NC(=O)c3ccco3)c2)c1	.	.	.	.	-3	.	.
CCN(c1ccc(NC(=O)COC(=O)CCc2cc(OC)c(OC)c(OC)c2)cc1)C(C)C	.	.	-5	.	-3	.	.
CC(=O)Nc1ccc(-c2csc(N/N=C(/C)c3ccccc3)n2)cc1	30	31	.	38	0	22	.
COc1cc(C(=O)Nc2ccc(Cl)c(C(F)(F)F)c2)cc(OC)c1OC	-14	44	6	43*	4	36	53*
Cc1oc(=O)c(NC(=O)c2ccccc2)cc1C(N)=O	4	4	16	5	2	4	.
Cc1cc(C(=O)Nc2sc(C)c(C)c2C#N)no1	33	27	17	43*	3	11	20
COc1ccc(C2NC(=S)NC(O)(C(F)(F)F)C2C(=O)c2cccs2)cc1 (centres undefined)	-3	15	32	43*	3	2	16
C=CCn1c(Cc2ccccc2)n[nH]c1=S	1	2	-3	12	-2	14	.
CCCC(=O)Nc1sc(C)c(C)c1C#N	-25	11	2	9	2	6	.
O=C(COc1ccc(F)cc1)N(Cc1ccc(Cl)cc1)C1CCS(=O)(=O)C1 (centres undefined)	8	16	5	29	1	0	.
CCOC(=O)N1CCN(CC(O)COc2ccc3c(c2)CCC3)CC1 (centres undefined)	19	-4	27	5	-4	5	.
CCCNc1c(NC(=O)c2cccs2)c(=O)oc2ccccc12	5	-9	5	-21	9	-13	.
COc1ccc(C(=O)Oc2ccc(F)cc2C(=O)/C=C/c2ccc(OC)c(OC)c2)cc1	14	39	18	24	-2	27	.
CCOc1ccc(NC(=O)c2ccc3c(c2)C(=O)N(Cc2ccncc2)C3=O)cc1	-1	1	.	-4	9	-6	.
N#Cc1c(-n2cccc2/C=N/O)sc2c1CCCC2	-2	41	-16	41*	-2	-17	43*
Cc1ccc2nc(N3CCN(C)CC3)c(C#N)cc2c1	19	17	0	8	2	5	.
CC(=O)N1N=C(c2cccc([N+](=O)[O-])c2)OC1c1cccc(Br)c1 (centres undefined)	-20	47	2	45*	0	22	29
O=C1c2ccccc2C(=O)N1CCc1nc2ccccc2c(=O)n1-c1ccccn1	-8	29	13	49*	-2	26	21
c1ccc(-c2cc3n(c2)CCc2ccccc2-3)cc1	-2	27	3	42*	-4	25	29
CC1c2cc3c(cc2CCN1C(=O)c1cccc(F)c1)OCCCO3 (centres undefined)	-7	2	-3	3	4	6	.
COc1ccccc1NC(=O)Cn1c2ccccc2c2nc3n(c(=O)c21)CCS3	1	-2	16	42*	-3	7	20
Oc1cc(Br)ccc1C=Nc1ccc(N2CCCCC2)cc1	23	50	9	42*	4	19	26
COc1ccc(/C=C2\CCCC3C2=NC(=S)NC3c2ccc(OC)cc2)cc1 (centres undefined)	4	50	9	46*	-4	24	28
SMILES	NLRP3 yeast inh	tim23-1 inh	NALP1 yeast inh	tim10-1 inh	V-ATPase pHluor	TIM10 inh	tim10-1 confirm
CC(C)c1nnc(NC(=O)CCS(=O)(=O)c2nc(-c3cccs3)cc(C(F)(F)F)n2)s1	19	44	-6	61*	-2	28	45*
COc1cc2c(cc1NC(=O)Nc1ccc(C)cc1)oc1ccccc12	5	13	-6	43*	-3	30	41*
Cc1cc(C)n(C(=O)/C(C#N)=N/Nc2cc(Cl)cc(Cl)c2)n1	8	29	-13	47*	-2	33	56*
COc1ccc(CCNC(=O)c2cc(-c3ccc(Cl)c(Cl)c3)oc2C)cc1	16	25	8	40*	4	29	36*
Cc1cccc(-c2ncc(S(=O)(=O)C(C)(C)C)c(N)n2)c1	19	4	14	-20	-3	-4	.
Cc1cc(Cl)ccc1OCCCC(=O)N1CCOCC1	13	19	-8	42*	0	8	29
COc1ccc(OC)c(/C=C(\C)C(=O)c2c(C)cc(C)[nH]c2=O)c1	-8	2	.	3	0	-4	.
CN(C)c1ccc(C(=O)c2ccc(O)cc2O)cc1	33	49	13	41*	-3	20	27
CCOC(=O)c1sc(=S)n(Cc2ccccc2)c1N	37	22	8	42*	7	16	40*
CC(C)(C)c1ccc(NC(=O)COC(=O)c2ccc([N+](=O)[O-])s2)cc1	.	.	32	.	6	.	.
COc1ccc(/C=C/C(=O)c2cc(F)ccc2OC(=O)c2ccccc2C)cc1OC	15	30	28	41*	0	20	20
Cc1cccc(C)c1OCC(=O)N(Cc1ccc(Cl)cc1)C1CCS(=O)(=O)C1 (centres undefined)	11	36	-2	40*	5	15	-7
NC(=S)N/N=C/c1coc2ccc(O)cc2c1=O	4	-14	4	2	3	4	.
CCN(Cc1ccccc1)S(=O)(=O)c1ccc(C(=O)N(CCCN(C)C)c2nc3c(C)c(C)ccc3s2)cc1	19	28	.	46*	-3	5	-2
O=C(c1cc(COc2ccc(F)cc2Cl)on1)N1CCCC(OCc2cccnc2)C1 (centres undefined)	-7	20	7	44*	-3	8	26
Cc1cccn2c(=O)c(C=O)c(N3CCN(c4ccc(F)cc4)CC3)nc12	23	28	0	49*	6	33	36*
O=c1[nH][nH]c(-c2ccccc2)c1C=Nc1ccc(C(F)(F)F)cc1	6	25	3	20	2	4	.
COC(=O)c1ccc(OCc2nn[nH]n2)cc1	15	-3	13	-8	-3	3	.
O=C(CSc1nnc(-c2ccc(F)cc2)o1)Nc1ccccc1N1CCOCC1	-15	28	.	40*	-3	37	26
CCOc1ccc(CCNC(=O)COC(=O)c2cc(OC)c(OC)cc2[N+](=O)[O-])cc1OCC	16	10	.	2	1	2	.
COc1ccccc1Nc1ccc(NS(=O)(=O)c2ccc(C(C)=O)cc2)cc1	23	31	16	35	-1	22	.
CC(=O)c1ccc(OC(=O)c2nc(-c3ccccc3)oc2C)cc1	6	5	1	10	0	5	.
